Hit rate of the full screen: of about 68,000 compounds, about 2,700 (4%) showed an effect of 50% or more. For the sample, strong results were picked, then their nearest neighbours and some compounds at random.
Each molecule was assayed on Plasmodium berghei (assay: Screen against P. berghei liver stage (PbLuc), transformed with Luciferase, at 2uM). Details: tested at 2 uM.
Type: functional, HepG2

SMILES | INHIBITION [%]
Cn1ccc2ccnc(CC3CN(C(=O)c4cscn4)C3)c21 | 52.82
Cc1cnn(CC2CCCN2C(=O)c2cccc(CC#N)c2)c1 (stereo unspecified) | -17.11
Cn1cc(Cl)c(C(=O)N2CCCN(C3Cc4ccccc4C3)CC2)n1 | -18.65
CO[C@@H]1CC[C@H]2[C@H]1OCCN2Cc1ccc(F)cc1 | 19.53
Cc1n[nH]c(C2CN(CC(=O)NCc3cccs3)CCO2)n1 (stereo unspecified) | 34.42
Fc1ccc(CN2CCC3(CC2)CCN(c2ncccn2)CC3)cc1 | 26.94
COc1ccc(CC(=O)NCCCc2nnc3nc(C)cc(C)n23)cc1 | 0.54
CCc1cnc(N)nc1NC(C)c1ccc(C)c(C)c1 (stereo unspecified) | 35.84
OCCc1ccccc1-n1ccnc1-c1cn(C2CCNCC2)nn1 | 5.78
CCOC(=O)NC(CNC(=O)c1ccccn1)CC(C)C (stereo unspecified) | -15.54
Cn1ncc2c1CCCC2NCc1cccc(C(F)(F)F)c1 (stereo unspecified) | 13.24
CCc1nsc(N2CCCN(C(=O)COc3ccccc3)CC2)n1 | -26.86
Cc1ncnc2c1CCN(Cc1cccs1)CC2 | -8.24
CSCCCNC(=O)Nc1cccc(-c2nccn2C)c1 | 11.78
Cc1cc2c(cc1Cl)C=CC1(CCN(C(=O)N3CCOCC3)CC1)O2 | 57.47
CC(=O)N1CCC2(CC1)COC(COCc1ccccn1)C2 (stereo unspecified) | 53.55
NCCn1nc(C2CCN(Cc3ccccc3)C2)c2nccnc21 (stereo unspecified) | 8.26
COC[C@H]1CC[C@H]2[C@H](CCN2C(=O)c2ccncc2F)O1 | 39.51
COCC(=O)NC1(c2cccc(C(F)(F)F)c2)CCC1 | 24.82
CCc1nc(CN2CCCC(NCCn3cncn3)C2)no1 (stereo unspecified) | 35.56
CCn1cnnc1C1CCN(C(=O)c2ccc3ccccc3n2)CC1 | -6.48
CCc1cc(N(C)CCC(O)c2ccccc2)n2nccc2n1 (stereo unspecified) | 53.12

SMILES | INHIBITION [%]
CCc1nnc(SCC(=O)N2CCc3[nH]nc(C4CCC4)c3C2)o1 | 66.4
O=C1COC2(CCN(CC3CC3)CC2)CN1c1cncnc1 | -59.44
CC(C)c1nc(CN2CCCC2Cn2cccn2)no1 (stereo unspecified) | -97.56
CCCSc1ncc(-c2nccn2CCC(N)=O)cn1 | 60.13
CNc1cc(C)nc(N2Cc3cnn(Cc4ccc(F)cc4)c3C2)n1 | 52.03
Cc1cnn(C2CCCN(C(=O)c3ccc4c(c3)CCC4)C2)c1 (stereo unspecified) | 56.02
CC(c1ccc(C(=O)NCCc2nc(N)cc(O)n2)o1)N1CCCCC1 (stereo unspecified) | -24.78
Cc1cnn(CC2CCCN2Cc2cc(C)no2)c1 (stereo unspecified) | -4.43
CCn1cc(Cl)c(C(=O)NCCCO)n1 | 12.84
Cc1ccc(CNC(=O)c2ccc(S(=O)(=O)N3C[C@H]4C[C@@H]3CN4)cc2)o1 | 44.86
COCCCNC(=O)c1cn(C(C)C)cc2c(=O)[nH]nc1-2 | 15.34
O=S(=O)(c1cccnc1)N1C[C@H]2CC[C@@H](C1)N(Cc1ccccc1)C2 | -11.31
Cc1ccc(Nc2nccc(C3CCCN(CC(=O)N(C)C)C3)n2)nc1 (stereo unspecified) | -28.81
CCS(=O)(=O)N1CCc2ccc(NC(=O)Nc3ccc(F)cc3F)cc21 | 36.98
Cc1cc(NC(=O)NCc2ccccn2)n(C)n1 | 29.11
CCCc1nnc(NC(=O)N2CCCC2c2ccncc2)s1 (stereo unspecified) | -24.78
CN1CC2(CNCCN(C(=O)Nc3ccccc3)C2)CC1=O (stereo unspecified) | 56.21
Cc1cc(C)n(C2CCCN(C(=O)Cc3cn4ccsc4n3)C2)n1 (stereo unspecified) | 20.57
COc1ccc(S(=O)(=O)Cc2cc(C)on2)cc1 | 21.24
CS(=O)(=O)NCCNCc1ccc(Br)s1 | 21.24
Cc1cc(C)cc(C(=O)Nc2cccc(CN3CCCC3C(N)=O)c2)c1 (stereo unspecified) | 57.01
CN1CCCC1CNC(=O)CCOc1ccc(Br)cc1 (stereo unspecified) | -80.31

SMILES | INHIBITION [%]
CCO[C@H]1COC[C@@H]1NC(=O)c1c[nH]nc1C1CCCCC1 | -73.93
CN(CC(N)=O)C(=O)CCCn1ccc2cc(Cl)ccc21 | 28.42
c1cnc(N2CCC3(CN(CC4CCOC4)C3)C2)nc1 (stereo unspecified) | 24.54
Cn1ccnc1C(=O)N1CCC2(CCN2c2ncccn2)C1 (stereo unspecified) | 6.07
CCOCc1ccccc1NC(=O)NCC(c1cnn(C)c1)N(C)C (stereo unspecified) | 18.54
Fc1cnc(N2CCC3(CC2)CN(Cc2cccs2)CCO3)nc1 | 43.29
CC(C)NS(=O)(=O)c1cc(C(=O)O)cc(-c2ccccc2F)c1 | 38.83
Cc1nn(C)c(C)c1C(C)NCc1ccsc1 (stereo unspecified) | 38.83
CC(C)N1CCN(C(=O)Cc2csc(-c3ccco3)n2)CC1 | 28.18
CCN(Cc1cnn(C)c1)C[C@H]1CC[C@@H](Cc2ccc(CO)cc2)O1 | 36.78
CC(C)c1nc(C2CCCN2C(=O)CCn2cncn2)no1 (stereo unspecified) | -15.92
Cc1n[nH]cc1CNC1CCN(c2cccc(C(F)(F)F)c2)CC1 | 78.72
Cc1cc(CS(=O)(=O)NC2CCCc3ccccc32)on1 (stereo unspecified) | 57.34
CN(C)C(=O)CN1CCC2(C1)CN(CC1CCOC1)C2 (stereo unspecified) | -54.01
CN(Cc1nc2ccccc2[nH]1)C(=O)CN(C)c1ccccc1 | -20.08
Cc1ccc(CN2CCCC(c3cncc(C)n3)C2)cn1 (stereo unspecified) | -0.15
O=C(C1CCC2(CCN(Cc3cccnc3)CC2)CO1)N1CCCC1 (stereo unspecified) | -84.83
CCc1ccc(C(COC)NC(=O)c2ccc(C(N)=O)cc2)o1 (stereo unspecified) | 15.56
CC(CNC(=O)c1cc(Cl)ccc1F)N1CCCC1 (stereo unspecified) | 50.94
CN(C)CC1CN(Cc2nc(-c3cccnc3)no2)CCO1 (stereo unspecified) | 52.17
O=C(Nc1ccc2c(c1)OC1(CCCCC1)O2)c1ccc(=O)[nH]n1 | -5.9
Cc1cc(C)n(C2CCCN(C(=O)c3cc(C(N)=O)cs3)C2)n1 (stereo unspecified) | 20.93

From ChEMBL document CHEMBL4513216, “Probing the Open Global Health Chemical Diversity Library for Multistage-Active Starting Points for Next-Generation Antimalarials” (ACS Infect Dis, 2020)
